# In paper PMC7862700, “An all-to-all approach to the identification of sequence-specific readers for epigenetic DNA modifications on cytosine”:
# Key:
# Assay in all cases: DAPPL (digital affinity profiling via proximity ligation, sequencing); 10 mM Tris-HCl pH 7.5, 50 mM NaCl, 1 mM DTT, 4% glycerol, room temperature, 30 min; GST-TFs on glutathione beads, 16-mer random dsDNA library, 0.1% formaldehyde crosslink after washing; high values mean tight binding
# HSF1 = HSF1 (Homo sapiens, UniProt Q00613 1-529); details: protein: recombinant; tags: N-terminal GST; chain copies: 3; dsDNA, one strand shown
# Summary of the method: (§1)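 Human transcription factors were made in yeast as GST fusions, captured on glutathione beads and barcoded with DNA. With a tag-only sample included, the pool was incubated with 200 nmole of a random double-stranded 16-mer DNA library in Tris/NaCl/DTT/glycerol buffer at room temperature for 30 min, then crosslinked with 0.1% formaldehyde after washing, ligated by proximity, amplified and sequenced. For binding signal, each hexamer's read frequency for a factor is divided by its frequency for the tag-only sample.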
# CRX = CRX (Homo sapiens, UniProt O43186 1-299); details: protein: recombinant; tags: N-terminal GST; dsDNA, one strand shown
# Summary of the method: as §1
# ETV7 = molecular target: T1, ETV7 (Homo sapiens, UniProt Q9Y603 1-341); details: protein: recombinant; tags: N-terminal GST; dsDNA, one strand shown
# T1 sequence: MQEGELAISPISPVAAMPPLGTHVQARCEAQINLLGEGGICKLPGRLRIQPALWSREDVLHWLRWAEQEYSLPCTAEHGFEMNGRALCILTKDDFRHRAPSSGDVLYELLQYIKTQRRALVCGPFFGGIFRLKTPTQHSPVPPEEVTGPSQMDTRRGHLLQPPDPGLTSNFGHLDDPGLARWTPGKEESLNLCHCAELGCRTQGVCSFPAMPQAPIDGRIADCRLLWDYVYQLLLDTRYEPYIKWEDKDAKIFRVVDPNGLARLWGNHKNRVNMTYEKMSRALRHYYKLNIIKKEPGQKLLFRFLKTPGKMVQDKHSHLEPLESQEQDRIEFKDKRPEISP
# Summary of the method: as §1
# ELK3 = molecular target: T2, ELK3 (Homo sapiens, UniProt P41970 1-407); details: protein: recombinant; tags: N-terminal GST; dsDNA, one strand shown
# T2 sequence: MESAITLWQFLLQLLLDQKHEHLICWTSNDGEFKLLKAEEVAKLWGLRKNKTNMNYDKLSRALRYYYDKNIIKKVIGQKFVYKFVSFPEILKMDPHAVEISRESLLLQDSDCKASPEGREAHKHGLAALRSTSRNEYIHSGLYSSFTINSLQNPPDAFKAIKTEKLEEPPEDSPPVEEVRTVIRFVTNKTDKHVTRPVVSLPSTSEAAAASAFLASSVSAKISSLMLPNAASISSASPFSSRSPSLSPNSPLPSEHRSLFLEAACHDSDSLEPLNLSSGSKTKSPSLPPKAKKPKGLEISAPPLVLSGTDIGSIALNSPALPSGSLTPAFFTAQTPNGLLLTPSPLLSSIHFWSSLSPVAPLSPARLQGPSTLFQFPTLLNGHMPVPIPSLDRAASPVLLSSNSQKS
# Summary of the method: as §1
# ELF5 = molecular target: T3, ELF5 (Homo sapiens, UniProt Q9UKW6-2 1-255); details: protein: recombinant; tags: N-terminal GST; dsDNA, one strand shown
# T3 sequence: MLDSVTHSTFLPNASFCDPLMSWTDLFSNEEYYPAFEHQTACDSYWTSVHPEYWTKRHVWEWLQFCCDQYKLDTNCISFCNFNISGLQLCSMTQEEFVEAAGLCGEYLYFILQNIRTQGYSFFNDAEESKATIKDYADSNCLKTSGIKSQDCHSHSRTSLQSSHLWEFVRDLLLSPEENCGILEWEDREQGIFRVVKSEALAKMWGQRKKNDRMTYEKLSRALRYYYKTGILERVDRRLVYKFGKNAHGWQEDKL
# Summary of the method: as §1
# ETV3 = molecular target: T4, ETV3 (Homo sapiens, UniProt P41162-2 1-143); details: protein: recombinant; tags: N-terminal GST; dsDNA, one strand shown
# T4 sequence: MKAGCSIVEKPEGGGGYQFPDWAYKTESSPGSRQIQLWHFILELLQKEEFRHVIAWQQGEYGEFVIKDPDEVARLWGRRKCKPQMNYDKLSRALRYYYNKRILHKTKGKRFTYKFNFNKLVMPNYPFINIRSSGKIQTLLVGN
# Summary of the method: as §1
# ETV6 = ETV6 (Homo sapiens, UniProt P41212 1-452); details: protein: recombinant; tags: N-terminal GST; dsDNA, one strand shown
# Summary of the method: as §1
# GABPA = molecular target: T5, GABPA (Homo sapiens, UniProt Q06546 1-454); details: protein: recombinant; tags: N-terminal GST; dsDNA, one strand shown
# T5 sequence: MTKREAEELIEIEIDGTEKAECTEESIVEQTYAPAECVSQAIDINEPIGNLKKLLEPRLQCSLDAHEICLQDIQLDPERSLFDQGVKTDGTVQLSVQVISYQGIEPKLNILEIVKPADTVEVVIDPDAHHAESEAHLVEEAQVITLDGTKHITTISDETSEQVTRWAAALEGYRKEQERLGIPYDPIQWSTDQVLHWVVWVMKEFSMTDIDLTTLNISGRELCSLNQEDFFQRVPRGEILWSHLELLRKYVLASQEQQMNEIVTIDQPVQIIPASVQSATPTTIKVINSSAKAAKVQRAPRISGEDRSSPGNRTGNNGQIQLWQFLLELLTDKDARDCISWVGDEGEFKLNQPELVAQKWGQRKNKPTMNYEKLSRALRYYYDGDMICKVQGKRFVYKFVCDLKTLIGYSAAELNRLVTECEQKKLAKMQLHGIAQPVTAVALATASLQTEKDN
# Summary of the method: as §1
# ELF1 = ELF1 (Homo sapiens, UniProt P32519 1-619); details: protein: recombinant; tags: N-terminal GST; dsDNA, one strand shown
# Summary of the method: as §1
# EHF = molecular target: T6, EHF (Homo sapiens, UniProt Q9NZC4 1-300); details: protein: recombinant; tags: N-terminal GST; dsDNA, one strand shown
# T6 sequence: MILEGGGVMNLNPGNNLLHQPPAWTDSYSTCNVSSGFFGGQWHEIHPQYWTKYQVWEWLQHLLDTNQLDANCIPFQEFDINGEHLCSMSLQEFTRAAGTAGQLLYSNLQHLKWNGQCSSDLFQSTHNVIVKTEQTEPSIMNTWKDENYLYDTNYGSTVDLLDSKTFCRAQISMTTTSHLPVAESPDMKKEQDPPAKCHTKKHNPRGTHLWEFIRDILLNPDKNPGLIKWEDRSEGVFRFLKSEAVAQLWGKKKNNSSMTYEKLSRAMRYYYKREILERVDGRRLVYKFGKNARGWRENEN
# Summary of the method: as §1
# ETV3L = molecular target: T7, ETV3L (Homo sapiens, UniProt Q6ZN32 1-361); details: protein: recombinant; tags: N-terminal GST; dsDNA, one strand shown
# T7 sequence: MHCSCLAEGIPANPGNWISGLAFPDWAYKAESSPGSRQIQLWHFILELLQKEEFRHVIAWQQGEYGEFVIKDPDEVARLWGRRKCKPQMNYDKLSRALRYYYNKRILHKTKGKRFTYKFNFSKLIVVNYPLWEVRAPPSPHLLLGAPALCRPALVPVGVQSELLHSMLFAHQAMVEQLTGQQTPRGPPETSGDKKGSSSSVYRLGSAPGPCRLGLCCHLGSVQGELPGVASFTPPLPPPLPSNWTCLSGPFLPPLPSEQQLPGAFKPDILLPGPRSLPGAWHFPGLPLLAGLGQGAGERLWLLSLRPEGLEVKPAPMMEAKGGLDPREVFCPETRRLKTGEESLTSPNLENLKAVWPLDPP
# Summary of the method: as §1
# SPDEF = molecular target: T8, SPDEF (Homo sapiens, UniProt O95238 1-335); details: protein: recombinant; tags: N-terminal GST; dsDNA, one strand shown
# T8 sequence: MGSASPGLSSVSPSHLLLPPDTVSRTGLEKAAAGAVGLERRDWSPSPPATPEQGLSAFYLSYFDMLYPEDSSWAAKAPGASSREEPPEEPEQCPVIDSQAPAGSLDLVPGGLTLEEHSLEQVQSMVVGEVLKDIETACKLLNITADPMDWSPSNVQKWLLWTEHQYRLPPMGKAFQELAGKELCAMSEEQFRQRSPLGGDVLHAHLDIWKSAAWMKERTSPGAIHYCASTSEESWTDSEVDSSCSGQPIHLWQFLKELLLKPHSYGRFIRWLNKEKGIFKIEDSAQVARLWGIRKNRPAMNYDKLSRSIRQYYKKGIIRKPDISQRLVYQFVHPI
# Summary of the method: as §1
# ERF = molecular target: T9, ERF (Homo sapiens, UniProt P50548 1-548); details: protein: recombinant; tags: N-terminal GST; dsDNA, one strand shown
# T9 sequence: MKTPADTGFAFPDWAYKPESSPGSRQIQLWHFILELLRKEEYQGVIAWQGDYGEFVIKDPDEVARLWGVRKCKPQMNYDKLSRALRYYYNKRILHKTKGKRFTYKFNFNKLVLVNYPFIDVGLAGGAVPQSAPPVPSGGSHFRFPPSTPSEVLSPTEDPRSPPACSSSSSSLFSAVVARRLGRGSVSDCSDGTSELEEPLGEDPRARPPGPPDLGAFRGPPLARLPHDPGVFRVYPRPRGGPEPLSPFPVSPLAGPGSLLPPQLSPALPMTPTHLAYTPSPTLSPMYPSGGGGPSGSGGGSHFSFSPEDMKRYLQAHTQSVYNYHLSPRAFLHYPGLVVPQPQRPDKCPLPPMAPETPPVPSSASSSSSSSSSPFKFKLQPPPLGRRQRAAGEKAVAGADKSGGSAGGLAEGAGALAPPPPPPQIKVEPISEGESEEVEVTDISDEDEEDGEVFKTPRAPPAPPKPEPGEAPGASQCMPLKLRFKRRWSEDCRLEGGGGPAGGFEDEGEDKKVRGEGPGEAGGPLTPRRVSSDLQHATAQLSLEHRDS
# Summary of the method: as §1
# CRX, sequence (O43186 whole entry): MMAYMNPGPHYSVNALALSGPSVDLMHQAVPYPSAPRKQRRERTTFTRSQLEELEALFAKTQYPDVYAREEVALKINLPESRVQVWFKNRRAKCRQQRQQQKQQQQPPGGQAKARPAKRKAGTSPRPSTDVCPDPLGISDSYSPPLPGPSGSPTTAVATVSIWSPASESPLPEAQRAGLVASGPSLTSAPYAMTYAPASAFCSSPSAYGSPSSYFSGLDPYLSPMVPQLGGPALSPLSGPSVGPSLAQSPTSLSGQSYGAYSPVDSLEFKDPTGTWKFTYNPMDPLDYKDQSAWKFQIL
# HSF1, sequence (Q00613 whole entry, the tested form may be a part): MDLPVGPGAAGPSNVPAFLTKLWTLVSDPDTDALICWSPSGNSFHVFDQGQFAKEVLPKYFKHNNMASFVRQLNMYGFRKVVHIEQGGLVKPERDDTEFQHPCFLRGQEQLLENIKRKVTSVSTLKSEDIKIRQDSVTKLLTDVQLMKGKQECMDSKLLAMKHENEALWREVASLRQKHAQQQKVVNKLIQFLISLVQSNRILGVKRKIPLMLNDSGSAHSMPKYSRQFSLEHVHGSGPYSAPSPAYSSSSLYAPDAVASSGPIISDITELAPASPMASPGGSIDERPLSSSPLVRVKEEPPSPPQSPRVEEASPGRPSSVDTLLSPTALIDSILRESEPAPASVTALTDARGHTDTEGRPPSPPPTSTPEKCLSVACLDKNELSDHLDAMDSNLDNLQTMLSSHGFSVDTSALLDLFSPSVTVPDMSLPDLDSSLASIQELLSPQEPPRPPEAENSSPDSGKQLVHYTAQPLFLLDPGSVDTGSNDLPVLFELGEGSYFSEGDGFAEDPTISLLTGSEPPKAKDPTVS
# ETV6, sequence (P41212 whole entry): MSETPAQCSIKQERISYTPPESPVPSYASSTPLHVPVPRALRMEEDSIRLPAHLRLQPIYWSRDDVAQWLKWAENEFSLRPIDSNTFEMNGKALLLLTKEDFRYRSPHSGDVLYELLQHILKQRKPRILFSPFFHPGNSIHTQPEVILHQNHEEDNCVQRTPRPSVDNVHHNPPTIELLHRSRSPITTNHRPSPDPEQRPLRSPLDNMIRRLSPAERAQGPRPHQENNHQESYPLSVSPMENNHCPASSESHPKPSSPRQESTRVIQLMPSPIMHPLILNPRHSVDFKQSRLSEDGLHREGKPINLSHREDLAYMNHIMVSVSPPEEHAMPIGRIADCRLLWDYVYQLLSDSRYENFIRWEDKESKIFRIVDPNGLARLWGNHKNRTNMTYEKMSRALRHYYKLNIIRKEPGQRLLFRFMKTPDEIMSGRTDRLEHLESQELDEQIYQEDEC
# ELF1, sequence (P32519 whole entry): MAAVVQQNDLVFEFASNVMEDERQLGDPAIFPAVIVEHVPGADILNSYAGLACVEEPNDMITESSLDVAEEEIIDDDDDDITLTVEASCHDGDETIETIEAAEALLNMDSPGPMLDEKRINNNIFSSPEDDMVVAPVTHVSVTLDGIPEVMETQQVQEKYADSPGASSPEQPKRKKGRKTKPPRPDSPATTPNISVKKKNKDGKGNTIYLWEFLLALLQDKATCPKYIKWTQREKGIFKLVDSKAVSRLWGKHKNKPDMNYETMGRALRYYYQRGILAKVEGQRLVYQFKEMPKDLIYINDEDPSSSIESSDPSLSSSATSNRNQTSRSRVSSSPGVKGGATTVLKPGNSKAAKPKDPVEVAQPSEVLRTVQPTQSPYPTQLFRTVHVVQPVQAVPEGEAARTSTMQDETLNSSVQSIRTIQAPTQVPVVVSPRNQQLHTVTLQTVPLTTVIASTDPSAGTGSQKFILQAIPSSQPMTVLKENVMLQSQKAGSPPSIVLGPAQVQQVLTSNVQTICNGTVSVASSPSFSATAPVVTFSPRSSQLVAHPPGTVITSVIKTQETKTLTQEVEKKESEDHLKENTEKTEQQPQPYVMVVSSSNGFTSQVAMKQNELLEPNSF
sequence,measurement,setting,value
TTAGTC,binding signal,HSF1,"1.17 fold enrichment (6-mer frequency, TF over GST control)"
same,binding signal,CRX,"1.57 fold enrichment (6-mer frequency, TF over GST control)"
CGAGAA,binding signal,HSF1,"3.31 fold enrichment (6-mer frequency, TF over GST control)"
same,binding signal,CRX,"1.27 fold enrichment (6-mer frequency, TF over GST control)"
same,binding signal,ETV7,"1.01 fold enrichment (6-mer frequency, TF over GST control)"
GGAAAG,binding signal,ELK3,"1 fold enrichment (6-mer frequency, TF over GST control)"
same,binding signal,HSF1,"1.29 fold enrichment (6-mer frequency, TF over GST control)"
same,binding signal,ETV7,"1.06 fold enrichment (6-mer frequency, TF over GST control)"
same,binding signal,ELF5,"1.12 fold enrichment (6-mer frequency, TF over GST control)"
same,binding signal,ETV3,"1 fold enrichment (6-mer frequency, TF over GST control)"
same,binding signal,ETV6,"1.06 fold enrichment (6-mer frequency, TF over GST control)"
TAAGAC,binding signal,HSF1,"1.22 fold enrichment (6-mer frequency, TF over GST control)"
same,binding signal,CRX,"1.72 fold enrichment (6-mer frequency, TF over GST control)"
GACTAA,binding signal,HSF1,"1.13 fold enrichment (6-mer frequency, TF over GST control)"
same,binding signal,CRX,"1.44 fold enrichment (6-mer frequency, TF over GST control)"
CTAGAC,binding signal,GABPA,"1.01 fold enrichment (6-mer frequency, TF over GST control)"
same,binding signal,ELF1,"1.09 fold enrichment (6-mer frequency, TF over GST control)"
same,binding signal,EHF,"1.01 fold enrichment (6-mer frequency, TF over GST control)"
same,binding signal,HSF1,"1.59 fold enrichment (6-mer frequency, TF over GST control)"
same,binding signal,CRX,"1 fold enrichment (6-mer frequency, TF over GST control)"
GGATTC,binding signal,HSF1,"1.13 fold enrichment (6-mer frequency, TF over GST control)"
same,binding signal,CRX,"1.15 fold enrichment (6-mer frequency, TF over GST control)"
same,binding signal,ETV3L,"1.02 fold enrichment (6-mer frequency, TF over GST control)"
same,binding signal,SPDEF,"1.07 fold enrichment (6-mer frequency, TF over GST control)"
GATAAG,binding signal,ELK3,"1.02 fold enrichment (6-mer frequency, TF over GST control)"
same,binding signal,HSF1,"1.29 fold enrichment (6-mer frequency, TF over GST control)"
same,binding signal,CRX,"1.77 fold enrichment (6-mer frequency, TF over GST control)"
TTCGGG,binding signal,HSF1,"1.58 fold enrichment (6-mer frequency, TF over GST control)"
same,binding signal,CRX,"1 fold enrichment (6-mer frequency, TF over GST control)"
same,binding signal,ETV3,"1.03 fold enrichment (6-mer frequency, TF over GST control)"
CCAAGA,binding signal,HSF1,"1.03 fold enrichment (6-mer frequency, TF over GST control)"
same,binding signal,ERF,"1.01 fold enrichment (6-mer frequency, TF over GST control)"
GAAGAT,binding signal,HSF1,"1.24 fold enrichment (6-mer frequency, TF over GST control)"
same,binding signal,CRX,"1.12 fold enrichment (6-mer frequency, TF over GST control)"
same,binding signal,ETV7,"1 fold enrichment (6-mer frequency, TF over GST control)"
